Among the data in the supplement of paper PMC10849652 are log2 fold change values, retold here.

Targets with a hit are over-represented here; the source holds about 7,900 in all. About 0.6% of all pairs of compound and target were hits.

UniProt Q9BZL6, sequence (Q9BZL6 whole entry, looked up): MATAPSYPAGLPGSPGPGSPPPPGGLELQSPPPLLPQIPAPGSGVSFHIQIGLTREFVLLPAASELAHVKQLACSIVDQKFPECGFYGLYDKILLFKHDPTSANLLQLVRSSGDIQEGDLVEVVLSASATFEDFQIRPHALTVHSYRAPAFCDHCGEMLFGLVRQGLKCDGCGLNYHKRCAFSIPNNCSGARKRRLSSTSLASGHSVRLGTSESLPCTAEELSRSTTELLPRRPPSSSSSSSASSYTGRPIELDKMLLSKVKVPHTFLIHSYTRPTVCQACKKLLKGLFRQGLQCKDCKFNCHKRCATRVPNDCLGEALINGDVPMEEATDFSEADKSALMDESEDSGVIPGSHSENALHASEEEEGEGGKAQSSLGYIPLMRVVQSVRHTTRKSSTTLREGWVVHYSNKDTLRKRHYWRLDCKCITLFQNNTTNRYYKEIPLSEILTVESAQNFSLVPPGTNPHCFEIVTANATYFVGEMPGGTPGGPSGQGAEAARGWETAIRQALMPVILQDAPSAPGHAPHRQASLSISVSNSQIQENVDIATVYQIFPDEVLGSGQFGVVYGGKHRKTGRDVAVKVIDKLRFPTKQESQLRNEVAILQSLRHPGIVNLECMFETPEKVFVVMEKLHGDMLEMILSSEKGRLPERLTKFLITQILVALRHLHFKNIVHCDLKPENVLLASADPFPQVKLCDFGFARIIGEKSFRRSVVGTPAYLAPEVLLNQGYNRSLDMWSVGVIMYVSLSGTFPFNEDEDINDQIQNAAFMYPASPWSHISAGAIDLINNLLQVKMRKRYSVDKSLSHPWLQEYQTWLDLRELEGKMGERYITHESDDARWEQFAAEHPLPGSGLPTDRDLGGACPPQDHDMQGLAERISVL
UniProt P62191, sequence (P62191 whole entry, looked up): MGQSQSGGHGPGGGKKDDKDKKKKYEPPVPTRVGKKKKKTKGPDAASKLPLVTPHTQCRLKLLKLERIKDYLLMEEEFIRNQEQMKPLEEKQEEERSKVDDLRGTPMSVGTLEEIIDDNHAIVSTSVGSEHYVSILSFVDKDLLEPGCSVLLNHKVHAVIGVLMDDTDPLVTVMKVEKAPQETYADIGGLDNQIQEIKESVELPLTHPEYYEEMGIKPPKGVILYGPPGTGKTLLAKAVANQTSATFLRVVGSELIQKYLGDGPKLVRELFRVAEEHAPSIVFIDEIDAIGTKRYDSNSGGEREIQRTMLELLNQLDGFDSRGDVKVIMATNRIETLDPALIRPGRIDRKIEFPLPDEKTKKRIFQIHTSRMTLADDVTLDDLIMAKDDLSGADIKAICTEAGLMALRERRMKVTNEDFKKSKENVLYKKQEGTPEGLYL
UniProt Q96PU8, sequence (Q96PU8 whole entry, looked up): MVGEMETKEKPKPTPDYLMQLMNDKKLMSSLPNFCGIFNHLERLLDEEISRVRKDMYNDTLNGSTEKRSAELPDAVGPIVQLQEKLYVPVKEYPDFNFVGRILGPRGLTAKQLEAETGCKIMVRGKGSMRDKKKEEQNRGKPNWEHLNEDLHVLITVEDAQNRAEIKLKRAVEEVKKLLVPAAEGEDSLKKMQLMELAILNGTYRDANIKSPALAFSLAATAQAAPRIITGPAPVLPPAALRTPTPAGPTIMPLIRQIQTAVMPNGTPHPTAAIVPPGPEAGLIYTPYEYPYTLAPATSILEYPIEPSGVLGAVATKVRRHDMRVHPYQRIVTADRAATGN
UniProt Q9Y478, sequence (Q9Y478 whole entry, looked up): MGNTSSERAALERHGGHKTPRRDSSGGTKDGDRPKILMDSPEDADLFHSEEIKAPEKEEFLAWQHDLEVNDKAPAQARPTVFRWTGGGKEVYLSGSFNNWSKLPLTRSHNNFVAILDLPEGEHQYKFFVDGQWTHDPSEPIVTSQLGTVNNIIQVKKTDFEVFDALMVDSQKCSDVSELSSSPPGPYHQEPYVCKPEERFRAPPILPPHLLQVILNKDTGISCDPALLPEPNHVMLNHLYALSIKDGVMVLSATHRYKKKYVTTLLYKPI
UniProt P62195, sequence (P62195 whole entry, looked up): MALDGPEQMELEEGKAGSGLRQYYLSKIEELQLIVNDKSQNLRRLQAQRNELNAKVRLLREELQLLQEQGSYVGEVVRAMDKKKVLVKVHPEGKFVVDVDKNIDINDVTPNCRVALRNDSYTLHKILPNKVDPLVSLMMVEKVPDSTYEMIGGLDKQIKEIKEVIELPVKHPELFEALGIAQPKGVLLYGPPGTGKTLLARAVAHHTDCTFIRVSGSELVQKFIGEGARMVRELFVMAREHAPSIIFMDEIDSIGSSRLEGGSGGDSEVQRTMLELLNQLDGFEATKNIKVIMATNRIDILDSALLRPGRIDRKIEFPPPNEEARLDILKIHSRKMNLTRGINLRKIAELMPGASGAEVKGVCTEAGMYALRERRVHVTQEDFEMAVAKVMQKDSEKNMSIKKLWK
UniProt P35998, sequence (P35998 whole entry, looked up): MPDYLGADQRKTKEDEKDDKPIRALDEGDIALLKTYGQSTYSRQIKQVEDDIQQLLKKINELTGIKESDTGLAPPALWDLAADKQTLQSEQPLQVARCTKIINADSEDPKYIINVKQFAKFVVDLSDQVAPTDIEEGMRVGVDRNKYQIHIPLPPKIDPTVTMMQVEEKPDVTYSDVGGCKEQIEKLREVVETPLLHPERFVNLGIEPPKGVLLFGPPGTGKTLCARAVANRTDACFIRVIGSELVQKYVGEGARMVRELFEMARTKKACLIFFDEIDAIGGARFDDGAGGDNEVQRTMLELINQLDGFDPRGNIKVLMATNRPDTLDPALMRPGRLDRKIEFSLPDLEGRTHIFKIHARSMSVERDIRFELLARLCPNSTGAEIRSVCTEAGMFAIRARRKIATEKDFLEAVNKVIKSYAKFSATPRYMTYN
UniProt P28070, sequence (P28070 whole entry, looked up): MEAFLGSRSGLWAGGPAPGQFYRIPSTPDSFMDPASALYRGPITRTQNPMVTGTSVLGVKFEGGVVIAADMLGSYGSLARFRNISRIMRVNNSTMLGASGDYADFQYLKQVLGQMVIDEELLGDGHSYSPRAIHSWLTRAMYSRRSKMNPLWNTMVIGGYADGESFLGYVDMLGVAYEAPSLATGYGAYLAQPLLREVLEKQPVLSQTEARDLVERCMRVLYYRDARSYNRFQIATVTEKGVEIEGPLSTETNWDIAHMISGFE
UniProt O95453, sequence (O95453 whole entry, looked up): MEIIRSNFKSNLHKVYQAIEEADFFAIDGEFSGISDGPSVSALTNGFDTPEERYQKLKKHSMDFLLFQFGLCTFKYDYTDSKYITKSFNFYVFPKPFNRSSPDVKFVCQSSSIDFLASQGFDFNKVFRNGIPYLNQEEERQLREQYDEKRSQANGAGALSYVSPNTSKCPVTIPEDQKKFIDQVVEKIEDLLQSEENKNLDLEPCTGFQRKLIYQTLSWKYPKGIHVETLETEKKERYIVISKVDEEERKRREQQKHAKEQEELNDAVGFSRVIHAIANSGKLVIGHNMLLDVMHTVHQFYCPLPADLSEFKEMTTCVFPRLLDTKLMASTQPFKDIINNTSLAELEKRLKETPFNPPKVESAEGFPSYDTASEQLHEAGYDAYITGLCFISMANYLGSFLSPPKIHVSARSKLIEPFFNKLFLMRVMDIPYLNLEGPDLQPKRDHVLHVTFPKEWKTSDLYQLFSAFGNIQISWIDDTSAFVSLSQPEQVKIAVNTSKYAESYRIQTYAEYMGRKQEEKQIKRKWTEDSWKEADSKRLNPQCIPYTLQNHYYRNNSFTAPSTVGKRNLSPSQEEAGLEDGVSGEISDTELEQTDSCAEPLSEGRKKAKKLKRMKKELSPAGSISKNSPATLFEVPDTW
UniProt P15735, sequence (P15735 whole entry, looked up): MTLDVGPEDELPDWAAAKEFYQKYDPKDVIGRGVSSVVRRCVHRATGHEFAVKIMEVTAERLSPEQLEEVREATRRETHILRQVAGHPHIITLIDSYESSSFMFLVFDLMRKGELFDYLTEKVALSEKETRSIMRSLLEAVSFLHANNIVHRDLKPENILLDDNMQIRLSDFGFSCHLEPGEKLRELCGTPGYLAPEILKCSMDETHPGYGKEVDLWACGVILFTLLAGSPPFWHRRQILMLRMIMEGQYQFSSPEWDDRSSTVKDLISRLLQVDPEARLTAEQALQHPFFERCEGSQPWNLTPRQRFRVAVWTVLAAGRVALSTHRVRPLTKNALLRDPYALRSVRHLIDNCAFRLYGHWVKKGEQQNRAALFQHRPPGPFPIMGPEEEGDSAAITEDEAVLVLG
UniProt Q9UNM6, sequence (Q9UNM6 whole entry, looked up): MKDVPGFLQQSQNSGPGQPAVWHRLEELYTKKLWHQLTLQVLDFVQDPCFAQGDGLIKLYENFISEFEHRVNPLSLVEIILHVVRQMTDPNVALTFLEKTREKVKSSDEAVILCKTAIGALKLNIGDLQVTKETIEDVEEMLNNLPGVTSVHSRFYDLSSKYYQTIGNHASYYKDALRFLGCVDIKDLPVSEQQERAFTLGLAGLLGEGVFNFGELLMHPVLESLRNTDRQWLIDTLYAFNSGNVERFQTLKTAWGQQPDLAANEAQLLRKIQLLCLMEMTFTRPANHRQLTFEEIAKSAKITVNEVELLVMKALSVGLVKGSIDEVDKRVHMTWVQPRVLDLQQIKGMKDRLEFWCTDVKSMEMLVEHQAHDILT
UniProt Q92968, sequence (Q92968 whole entry, looked up): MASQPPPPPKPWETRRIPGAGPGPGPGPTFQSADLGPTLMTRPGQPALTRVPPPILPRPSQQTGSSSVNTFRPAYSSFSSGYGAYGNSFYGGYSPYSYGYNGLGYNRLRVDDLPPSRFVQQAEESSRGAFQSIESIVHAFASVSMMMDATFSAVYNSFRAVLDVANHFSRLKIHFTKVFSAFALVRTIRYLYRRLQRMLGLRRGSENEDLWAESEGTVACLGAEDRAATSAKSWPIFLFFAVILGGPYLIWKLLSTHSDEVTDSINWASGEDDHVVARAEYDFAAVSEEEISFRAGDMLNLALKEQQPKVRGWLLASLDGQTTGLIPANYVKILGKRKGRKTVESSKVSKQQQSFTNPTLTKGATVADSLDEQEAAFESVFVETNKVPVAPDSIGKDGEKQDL

Compound in one assay: CC1=C(C2=C(C=C1)C(=O)C3=CC=CC=C3N2CCCN)C
Put plainly: log2 fold change, soluble protein after heating vs DMSO (PISA); higher = thermal stabilisation; K562 cells, 10 uM, 30 min; active = over 0.2 and 3.5 SD of the protein, either way, in both replicates (recomputed). Put shortly: (§1)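 Thermal stability values are relative to control samples and come from duplicates. They are expressed as log2 fold changes. For measurement, K562 cells (2×10^6 cells/mL) received 10 μM compound for 30 min, and aliquots were heated for 3 min over 48°C-58°C, pooled, and extracted at 4°C in PBS with 0.5% NP-40. Soluble protein, the supernatant after 21,000xg for 90 min, was quantified by TMTpro 16plex LC-MS/MS with equalised channel sums.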
Regarding PSMC2 (UniProt P35998), the log2 fold change is -0.039 (inactive).
In the case of PSMB6 (UniProt P28072), the log2 fold change was 0 (inactive).
Still for that read-out and setting: then PRKD2 isoform 3 (UniProt Q9BZL6), with -0.087 (inactive); and QKI (UniProt Q96PU8), with -0.043 (inactive); and PKN1 isoform 2 (UniProt Q16512), with 0.047 (inactive).
Still for that read-out and setting: then PRPF38B (UniProt Q5VTL8), with 0.159 (inactive); and PTPN12 (UniProt Q05209), with 0.004 (inactive); and PDCD6 (UniProt O75340), with -0.034 (inactive).
Same read-out and setting: then PPOX (UniProt P50336), with -0.009 (inactive).
Turning to POP1 (UniProt Q99575), the log2 fold change is -0.271 (active).
In the case of PIKFYVE (UniProt Q9Y2I7), the log2 fold change was 0.012 (inactive).
The same measure, in the same setting: with PPP1R35 (UniProt Q8TAP8) the figure was -0.049 (inactive); with PSMB4 (UniProt P28070), 0.018 (inactive).
On to PLIN2 (UniProt Q99541), for which the log2 fold change is -0.022 (inactive).
On the same count and under the same terms, with PCNT (UniProt O95613) the figure was -0.018 (inactive); with PSMD13 (UniProt Q9UNM6), 0.032 (inactive); with PEA15 isoform 2 (UniProt Q15121), 0.038 (inactive).
On the same count and under the same terms, with PARG (UniProt Q86W56) the figure was 0.331 (active).
With PDLIM7 (UniProt Q9NR12), the log2 fold change was 0.065 (inactive).
Same read-out and setting: with PEX13 (UniProt Q92968) the figure was 0.024 (inactive); with PRKCD (UniProt Q05655), 0 (inactive).
On the same count and under the same terms, with PSMC5 (UniProt P62195) the figure was 0.002 (inactive).
Still for that read-out and setting: then PCBP1 (UniProt Q15365), with 0.039 (inactive).
POLR3B (UniProt Q9NW08): the log2 fold change was 0.297 (active).
Same read-out and setting: with PHKG2 (UniProt P15735) the figure was 0.115 (inactive).
POLR2D (UniProt O15514): the log2 fold change was 0.26 (inactive).
The same measure, in the same setting: then PRKAB1 (UniProt Q9Y478), with 0.015 (inactive).
As to PRKAA1 isoform 2 (UniProt Q13131), the log2 fold change was 0.019 (inactive).
On the same count and under the same terms, with PSMC4 (UniProt P43686) the figure was 0.016 (inactive); with PRKAR1A (UniProt P10644), -0.127 (inactive); with PIK3R1 (UniProt P27986), 0.072 (inactive).
Same read-out and setting: with PHAX (UniProt Q9H814) the figure was -0.253 (active); with PIP4P2 (UniProt Q8N4L2), 0.033 (inactive).
As for PLBD1 (UniProt Q6P4A8), the log2 fold change was 0.02 (inactive).
Still for that read-out and setting: with PSMC1 (UniProt P62191) the figure was -0.007 (inactive); with PDE12 (UniProt Q6L8Q7), 0.033 (inactive); with PARN (UniProt O95453), 0.033 (inactive).

Compound in a further assay: CC1=C(C=C(C=C1)NC(=O)C2=CC(=CC=C2)C(C)(C)C#N)NC3=CC4=C(C=C3)N=CN(C4=O)C
Described as above. A digest of the protocol: as §1
PSMC2 (UniProt P35998): the log2 fold change was 0.011 (inactive).
On the same count and under the same terms, then PSMB6 (UniProt P28072), with 0.002 (inactive).
Regarding PRKD2 isoform 3 (UniProt Q9BZL6), the log2 fold change is 0.296 (inactive).
The same measure, in the same setting: with QKI (UniProt Q96PU8) the figure was 0.05 (inactive); with PKN1 isoform 2 (UniProt Q16512), 0.01 (inactive); with PRPF38B (UniProt Q5VTL8), -0.001 (inactive).
Still for that read-out and setting: then PTPN12 (UniProt Q05209), with -0.026 (inactive); and PDCD6 (UniProt O75340), with 0.013 (inactive).
Regarding PPOX (UniProt P50336), the log2 fold change is 0.402 (inactive).
As for POP1 (UniProt Q99575), the log2 fold change was 0.03 (inactive).
Turning to PIKFYVE (UniProt Q9Y2I7), the log2 fold change was -0.012 (inactive).
On the same count and under the same terms, with PPP1R35 (UniProt Q8TAP8) the figure was -0.011 (inactive); with PSMB4 (UniProt P28070), -0.026 (inactive); with PLIN2 (UniProt Q99541), 0.069 (inactive).
The same measure, in the same setting: then PCNT (UniProt O95613), with -0.104 (inactive); and PSMD13 (UniProt Q9UNM6), with 0.03 (inactive); and PEA15 isoform 2 (UniProt Q15121), with 0.004 (inactive).
Same read-out and setting: then PARG (UniProt Q86W56), with 0.126 (inactive); and PDLIM7 (UniProt Q9NR12), with 0.02 (inactive).
Turning to PEX13 (UniProt Q92968), the log2 fold change was 0.052 (inactive).
Still for that read-out and setting: with PRKCD (UniProt Q05655) the figure was -0.015 (inactive).
For the target PSMC5 (UniProt P62195), the log2 fold change was 0.014 (inactive).
For the target PCBP1 (UniProt Q15365), the log2 fold change is 0.034 (inactive).
Same read-out and setting: then POLR3B (UniProt Q9NW08), with 0.024 (inactive); and PHKG2 (UniProt P15735), with 0.012 (inactive); and POLR2D (UniProt O15514), with -0.022 (inactive).
Turning to PRKAB1 (UniProt Q9Y478), the log2 fold change is -0.055 (inactive).
Take PRKAA1 isoform 2 (UniProt Q13131): the log2 fold change is -0.029 (inactive).
The same measure, in the same setting: then PSMC4 (UniProt P43686), with 0.016 (inactive); and PRKAR1A (UniProt P10644), with 0.15 (inactive); and PIK3R1 (UniProt P27986), with -0.08 (inactive).
On the same count and under the same terms, with PHAX (UniProt Q9H814) the figure was -0.019 (inactive); with PIP4P2 (UniProt Q8N4L2), 0.107 (inactive); with PLBD1 (UniProt Q6P4A8), 0.005 (inactive).
Still for that read-out and setting: with PSMC1 (UniProt P62191) the figure was 0.024 (inactive); with PDE12 (UniProt Q6L8Q7), 0.049 (inactive).
In the case of PARN (UniProt O95453), the log2 fold change was -0.038 (inactive).
